# The supplement of paper PMC12632987
# Whole data set: some 2,300 sequences, median “median log2 fold change of GCK-ALFA target abundance (FLAG IP / Myc IP barcode read proportion)” near 0.095, cut for the lowest 2% near -0.47. Shown is part of a subset that was picked to be rich in the lowest values.
# B1: LC3A_free_8_2456 (protein)
# chain: SSQKLVDTAVKLLEEMEKELTELAKKEGLSRLDILELELEIGSLIAEVISLVDKSPEEILETTKEGLEEIIELAKELGEEVAKLAEEKSKEIIEELEKLI
# B2: LC3A_28_1295 (protein)
# chain: SEIEKNLKEALAEAKKAKAEGKQVVITVKVPGDATQEEIELVIKGLEEIAKVLEDVPNQTIIIDVEAGVKQEHIDLLADRAEEIEKKYPNVTVIIALDED
# B3: LC3A_28_1049 (protein)
# chain: SPIEEELKRALEEAKEAVARGEEALIRLTIGKDATEEDVEKVLETMEEIAELTKSLPRVDIVVDVDSENKEEVTKKIAEKGEELEKKYPNVTVYIALSEE
# B4: LC3A_28_1058 (protein)
# chain: MSIEEQLEKALEEAKEAVKKGEEALVELKINKDSTEEDVEKVLETMKEIAELTKDLPSVSIVVDVDHENKEEVTKKVSELGDELEKKYPNVTVIIALSEE
# B5: LC3A_28_738 (protein)
# chain: SAIEKELEKAIKEAKEAAKAKEPKVITITVPGTANEEDIELVIKALEEIAEILKDVKDQAIIIDVDGKLDPELLKKLMDKAEEIEEKYPNVTVIIALDEE
# B6: LC3A_free_8_2444 (protein)
# chain: STQKLVDEVTELLDEMEERVEEKAKELGLSELDILDLSLLIGSLIAEIISAVDKSIEEIRKIVEEDMEEIIEEARELSEEIAEIVEETKERILELIDEAE
# B7: LC3A_28_1082 (protein)
# chain: SAVDAQIAAALAALRAAKAAGEEALLTLTLTEDATQEDVDRLIAGLEEIAELARDAARVTVVIDLDGKIPQEHIDRIADAAERIEERVPNVTVIIALDEE
# B8: LC3A_free_39_2223 (protein)
# chain: SEEEIEKLIKEVAKESGIDYEELKKKIEEIKEVGKLSNEQILEIVKAILEAVKAGADAKEILEEALKLTKELVAAGKSPEEIKEEILELIEDYRNLVPLD
# B9: LC3A_3_1370 (protein)
# chain: MEEEKAATLAELKAAGKSEETIAAVEKTLDALIEKGYEEAAKTFMELLKELKDLSDEILLAFAEDVLKAVEEEDLSEEELIKFIKEEATIARNEQEIIEL
# B10: LC3A_28_1052 (protein)
# chain: SHIDEQIEKALKEAEEAKAKGEEALIELHIGKDANEEDVEKVLETIEKIAEITKDLPSVTIIVDVDNPNKEEVTKKIDEVGEELAKKYPNVTVIIALSEE
# B11: LC3A_28_1053 (protein)
# chain: SAIDKQLEAALAEARAAAAAGEEALITLTIPENATEEDVEKVLATIREIAEITKDLPATTIIVDVDNKNQEEVTKKIDEVGEELAKKYPNVTVIIALSEN
# B12: LC3A_free_46_2334 (protein)
# chain: TLVVVEVDVLAPDRATAEAFVADLEARIRARLAEAGIDAEVEVELEEGPDGKTFRVTVKVRLKDPEADPQEVADLVVDAIDESAEEHGLSYIISVEIIEE
# B13: LC3A_28_811 (protein)
# chain: SHVDEVIAAVKEEGEKLKNSKEDVLLEVRVSGDITVEEAERLMDAIEEIARELAKNRKVYIVITAEEPISQEVLDTILDRAEEIEEKYPNVSVIVALPEE
# B14: LC3A_3_1711 (protein)
# chain: GEELIEEAEKILKEKGLSEETKKAVLEALKALLEKGYINAAKELIKLLKEAKDLSDEVILDFAKDVLEYVKTEDVSEEETIKKIKEEYEIAKNEEEIEEL
# B15: LC3A_free_46_2301 (protein)
# chain: IKVEIDIYFGAAPLEKIEEAAKRLTETAEKKAKELGAEVEIEVKITKNEDGTYTLEIRITAKVKTLEDANKFIQAISDKVDEINKELGIAAIMSIEVIEE
# B16: LC3A_3_1472 (protein)
# chain: LEERLEEVLKRLREAGASEEVLEAVREAYEKLKELGHEEAAKTFIEEMEKLVGLPSELLLAFAEDVLAAVEKYADDPEKLIEEIKSIAAATRNEAEIIEL
# B17: LC3A_28_903 (protein)
# chain: SPALESAEKALKEVKKAVAAGNQEPLVLEVKAPSTQEDVDKLLKLLEEIAEEASKLKGVSIIIDIDESVSQENRDRIIDKAEELEEKYPNVTIIIALPES
# B18: LC3A_17_539 (protein)
# chain: KEELKEELKKLIEEAEKLVEEVKPYIPEEAEKAKKRLKEAKKLLEEGKLKEAAELLAETADEMADAVSETEWEDPLKRTLLELEFDSLAIEAESILLKLE
# B19: LC3A_28_1059 (protein)
# chain: MSIEEELEEALEEAREAVERGEEALIELTIDEDATEEDVELVLETMEEIAELTKDLPRTTIVVDVDHKNKEEVTKLVSEKGDRLEKRYPNVTVIIALSEE
# Target: MAP1LC3A, Q9H492
# Assay: median log2 fold change of GCK-ALFA target abundance (FLAG IP / Myc IP barcode read proportion) (log2 ratio); each designed protein is fused to an ALFA-tag nanobody in HEK293 cells to bring the named protein to FLAG-tagged glucokinase (GCK); Myc marks an untargeted standard; higher = target protein stabilised (more abundant)
# Settings: target protein: 3xFLAG-MCP-GCK-ALFA reporter; HEK293 landing pad (RPLP)
# In short: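 Sequencing of reverse-transcribed, amplified circular RNA barcodes from anti-FLAG and anti-Myc immunoprecipitates provided the readout for an ALFA-nanobody-fused binder library recombined into HEK293 landing-pad cells. Those cells were induced with 2 μg mL^−1 doxycycline, transfected with a plasmid expressing a FLAG-tagged target and a Myc-tagged standard, and lysed after 48 h. Target abundance is the per-binder median log2 ratio of FLAG to Myc barcode read proportions. Only barcodes at a proportion of ≥10^−7 in both replicates and binders with ≥3 barcodes per replicate were kept, with a 10^−6 pseudocount added before the two replicates were pooled.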
row,Binder,median log2 fold change
1,B1,-0.163
2,B2,0.184
3,B3,0.00401
4,B4,-0.699
5,B5,0.167
6,B6,-0.324
7,B7,0.081
8,B8,-0.0674
9,B9,0.233
10,B10,-0.553
11,B11,-0.454
12,B12,0.0611
13,B13,-0.124
14,B14,-0.0281
15,B15,-0.0458
16,B16,0.213
17,B17,-0.303
18,B18,-0.51
19,B19,-0.148
